This is a sample that favours compounds with a hit; in the whole collection about 1.6% have one here.
MLLE-PAM2 inh = inhibitors of microRNA-mediated deadenylation, human PABP1 MLLE binding | P11940 | GST-MLLE / FITC-PAM2 fluorescence polarization | inhibition, % at 20 µM | actives 0.36% (n = 360,000) | AID 588489; in the data active = inhibition above about 35%, passing the limit was not always enough;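 note: plate controls were DMSO wells with GST-MLLE for no effect and wells lacking GST-MLLE protein for full effect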
PERK inh = human PERK inhibition, primary cell-based screen; Q9NZJ5; CHO PERK-DD fusion, SEAP luminescence translation reporter; inhibition, % at 5.6 µM; actives 0.17% (n = 220,000);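 active = inhibition above the mean inhibition of all tested compounds plus 3 SD, set separately per screening campaign, cut at about 2.9% in these data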;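 note: PERK kinase domain activated by AP20187 dimerizer at 100 nM; 0% = DMSO with dimerizer and 100% = rapamycin at 8.4 µM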
eIF4H inh = inhibitors of RNA binding by human eIF4H | Q15056 | eIF4H fluorescence polarization binding assay | inhibition, % at 35 µM | actives 0.94% (n = 290,000);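 note: calls also rest on retests at 20 µM and on dose response follow-up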
eIF4E 4G PPI = eIF4E/eIF4G interaction inhibition in translation initiation. P63073+Q04637. TR-FRET eIF4E-eIF4GI(517-606) binding, 2 h. inhibition, % at 21.7 µM. actives 0.37% (n = 220,000);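 active = inhibition above about 30%, limit read from the data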;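 note: 0% = full FRET control wells and 100% = background wells lacking eIF4GI fragment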
PABP FP inh = PABP-poly(A) binding inhibition; P11940; PABP-poly(A) RNA binding, fluorescence polarization; inhibition, % at 35 µM; actives 1% (n = 290,000);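 note: calls also rest on retests at 20 µM and on dose response follow-up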
* marks the source's active call; other numbers are inactive results; i = inactive; ? = inconclusive; . = no result shown; + = active, no number; [ ] = another dose, or the depositor's remark. Unless noted, the rule behind the calls is not given here.

SMILES	MLLE-PAM2 inh	PERK inh	eIF4H inh	eIF4E 4G PPI	PABP FP inh
CC(Cc1ccccc1)NC(=S)CN1CCCC1=S (stereo not drawn)	24.0	0.5	53.0*	-3.6	-2.8
CC1=CC2=NC(=O)/C(=C\c3cc(C)n(-c4ccccc4F)c3C)C(=N)N2O1	15.8	0.7	?	-4.7	8.5
CCN(CC)C(=O)CSc1nnc(SCc2ccc(Cl)cc2)s1	-11.1	-0.7	-16.0	-5.3	-5.1
O=c1cc(-c2ccccc2Cl)oc2ccc([N+](=O)[O-])c(O)c12	-1.7	0.4	10.7	-2.2	-6.5
CC(Cc1ccccc1)NC(=O)CC(c1ccccc1)c1ccccc1O (stereo not drawn)	0.2	.	-4.1	.	5.0
O=C(CCc1ccc(S(=O)(=O)N2CCOCC2)cc1)N/N=C/c1ccc(F)cc1F	-0.3	-0.2	-6.3	-1.3	-1.9
Cc1ccc(C)c(Nc2ncccc2C(=O)NCc2cccs2)c1	7.5	-0.2	?	0.5	75.7*
O=C1/C(=C/c2ccco2)CCc2ccccc21	0.2	-0.3	81.3	3.0	-0.7
O=C(NN1C(=O)NC2(CCCCC2)C1=O)c1cccs1	8.5	.	.	.	.
O=c1c2cc(F)ccc2sn1-c1ccc(F)cc1	42.6*	.	.	.	.
CC1(C)OC(=O)N(Cc2ccco2)C1(C)O (stereo not drawn)	22.9	0.5	?	1.2	66.4*
COc1ccc(NC(=S)N=Nc2c(O)[nH]c3ccccc23)cc1	40.7*	-2.1	14.0	-8.9	2.7
O=C(O)c1ccc(N2C(=O)CC(SC(=NCc3ccc4c(c3)OCO4)Nc3ccc(F)cc3)C2=O)cc1 (stereo not drawn)	2.6	1.7	-7.6	4.3	-0.1
O=C(OCC1CC(c2ccccn2)=NO1)c1ccc(Br)cc1 (stereo not drawn)	12.0	-0.3	-7.2	42.5*	-14.2
CCNC1=C(Cl)C(=O)c2ccccc2C1=O	7.2	0.8	-13.0	5.2	9.7
COc1ccccc1NC(=O)COC(=O)c1ccc(N2CCCC2=O)cc1	3.9	.	.	.	.
O=C(CSc1nnc(Cc2cc(=O)[nH]c(=O)[nH]2)n1-c1ccc(Cl)cc1)NC1CCCC1	31.2	2.1	62.4*	-8.5	64.6*
COC(=O)c1ccc(COc2ccc(/C=N/Nc3cccc(C(=O)O)c3)cc2)cc1	5.7	2.2	75.3*	4.9	54.3*
Cc1cc(=O)n2nc(-c3ccccc3)sc2n1	-3.0	1.2	56.5*	10.3	64.8*
O=C(/N=C1\NC(=O)C(F)(C(F)(F)F)S1)NC1CCCCC1 (stereo not drawn)	-6.9	.	121.8*	43.9*	101.8
CCC(=O)NCc1nc2ccccc2n1Cc1ccccc1F	-3.5	-0.2	-4.7	-2.6	7.1
CN(CCC#N)C(=O)COC(=O)c1c2c(nc3ccccc13)/C(=C/c1ccco1)CC2	-5.1	0.1	95.3*	7.2	5.9
O=C(COc1ncnc2ccc(Br)cc12)N1CCOCC1	-10.3	-0.4	1.0*	5.3	66.3*
CC(C)SCC(=O)Nc1ncc2c(n1)-c1ccccc1CC2	-32.9	0.6	75.5*	12.3	24.5
CC(OC(=O)C1CC1)C(=O)Nc1cc(Cl)cc(Cl)c1 (stereo not drawn)	-14.6	.	.	.	.
SMILES	MLLE-PAM2 inh	PERK inh	eIF4H inh	eIF4E 4G PPI	PABP FP inh
COc1ccc(OC)c(Nc2ncnc3sc(-c4ccccc4)cc23)c1	-4.1	0.6	8.0	38.4*	-8.1
O=C(COC(=O)CNS(=O)(=O)c1ccc(Cl)cc1)NC1CCCCC1	3.9	.	.	.	.
COc1ccc(OC)c(S(=O)(=O)NC(=O)C2(C)CCN2C(=O)C2(c3ccc(Cl)cc3)CC2)c1 (stereo not drawn)	-15.5	.	.	.	.
COc1ccc(N2Cc3ccc(C(=O)N/N=C\c4ccc(O)cc4O)cc3C2)cc1	.	.	64.7*	.	19.7
Cc1sc2ncnc(NCc3cccs3)c2c1C	-4.5	0.6	-9.6	4.8	6.2
CC1CCCCC12NC(=O)N(CC(=O)NCCc1ccc(F)cc1)C2=O (stereo not drawn)	-7.5	.	.	.	.
COc1ccccc1C(=O)C(=O)c1ccccc1OC	6.6	.	.	.	.
O=C1c2ccccc2C(=O)N1CCCOCc1c[nH]c(=O)[nH]c1=O	15.0	-0.2	-1.6	-2.0	3.1
Nc1c(C(=O)O)ccc2c1C(=O)c1ccccc1C2=O	13.2	0.8	3.7	0.4	31.9
Cc1cnc(NC(=O)c2ccc(-c3nc4ccccc4s3)o2)s1	-33.9	-0.8	-2.5	59.1*[fluorescence artefact?]	8.3
O=C(O)C1Nc2c(O)cccc2C2C=CCC12 (stereo not drawn)	-1.0	0.4	99.3*	48.5*[fluorescence artefact?]	6.4
COc1ccc(C(=O)Nc2ccc3oc(Cc4ccc(Cl)cc4)nc3c2)cc1OC	-8.7	-0.6	3.1	52.8*	-4.2
CN1NC(c2ccccc2)NN(C)C1=O	4.0	.	.	.	.
CC(C)[C@H](NC(=O)Cc1ccccc1)C(=O)OCc1cc(=O)n2c(n1)sc1ccccc12	-14.6	0.0	75.4*	19.1	119.8*
Cc1cc(OCC(=O)OCC(=O)N(C)C2CCS(=O)(=O)C2)ccc1Cl (stereo not drawn)	11.8	.	.	.	.
C=CC(=O)NCC1OCCc2ccccc21 (stereo not drawn)	4.7	0.8	0.3	2.6	-1.0
Cc1nn2c3c(cnc2c1-c1ccccc1)C(=O)CC(C)C3 (stereo not drawn)	.	0.6	.	.	.
CCOC(=O)CN1C(=O)S/C(=C\c2ccc(-c3ccc(C(=O)O)c(Cl)c3)o2)C1=O	-9.0	.	52.1*	.	26.2*
N=C1/C(=C/c2ccc(Br)o2)C(=O)N=C2SC(CC(=O)N3CCCC3)=NN12	-23.3	.	.	.	.
CCN1CC2=C(OC(N)=C(C#N)C2c2cccs2)/C(=C\c2cccs2)C1 (stereo not drawn)	-52.0	-0.1	97.6*	0.1	103.6*
COc1ccc(CC(=O)N/N=C/c2ccc(-c3cccc(C(=O)O)c3)o2)cc1OC	13.4	1.2	81.4*	-1.4	52.6*
CC(=O)Nc1sc(/C(C#N)=C\c2cccc(Cl)c2)nc1-c1ccc(C)cc1	i	0.9	127.4*	0.7	81.3*
COCCOC(=O)c1[nH]c2c(c1C)C(=O)CC(c1ccco1)C2 (stereo not drawn)	7.0	1.2	83.6*	8.4	37.3
O=C(COC(=O)c1ccccc1O)Nc1ncc(Cl)cc1Cl	-0.1	0.0	73.6	19.8	+
O=C(/C=C/c1ccco1)NCC1OCCc2ccccc21 (stereo not drawn)	11.1	1.9	86.8*	19.6	41.2*
COc1ccc(Cn2nnnc2C(c2cc3ccc(OC)cc3[nH]c2=O)N2CCC(C)CC2)cc1 (stereo not drawn)	11.6	0.3	8.1	-9.4	12.6

Screening results as filed in PubChem BioAssay.
